# Measured values: PubChem BioAssay AID504834 (National Center for Advancing Translational Sciences (NCATS), 2011)
# In all, about 320,000 compounds went through this assay and about 22,000 (6.9%) were called active. Where a call stands in place of a potency, no number is given. Inconclusive results (about 27%) are left out. Calls come from the whole dose curve; as a rule, active = well fitted inhibition curve with a large enough effect; inconclusive = small, poorly fitted or top-dose-only effect, or another doubt; inactive = no such curve, though single readings can be large or run the other way. For the sample, actives were picked, then their nearest neighbours and some compounds at random.
# Assay: Primary qHTS for delayed death inhibitors of the malarial parasite plastid, 96 hour incubation
# Details: P. falciparum luciferase reporter growth; series mostly up to 28.7 µM
# Outline: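 Luminescence readout: decreased luciferase signal marks inhibited growth of reporter-expressing P. falciparum in infected red cells (2% hematocrit, 0.05% parasitemia final), exposed to compound two generations (96 h, 37 C, 5% CO2).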
# Potency is the fitted concentration of half-maximal effect.
Structure (SMILES),Potency,"activity change, negative = inhibition"
CC1=NN(c2cccc(Cl)c2)C(=O)C12CC(C)=C(C)CS2 (stereo unspecified),3.7 µM (active),–
O=C(NCc1ccccc1)c1ccc(CNc2c(N3CCCC3)c(=O)c2=O)cc1,inactive,–
Cc1ccc(S(=O)(=O)CCC(=O)OCC(=O)N(C)C2CCS(=O)(=O)C2)cc1 (stereo unspecified),inactive,–
CC1CCCCC12NC(=O)N(CC(=O)Nc1ccc(S(=O)(=O)Nc3ncccn3)cc1)C2=O (stereo unspecified),inactive,–
Cc1ccc(N(C(=O)CC2NC(=O)NC2=O)C2(C(=O)NC3CCCC3)CCCCC2)cc1 (stereo unspecified),inactive,–
COc1ccccc1NC(=O)CSc1nc2sc(C)c(C)c2c(=O)n1Cc1ccco1,inactive,–
c1ccc2cc3c(NCCN4CCOCC4)ccnc3cc2c1,0.165 µM (active),–
O=C(Cc1ccc(Cl)cc1)NCc1nc(-c2ccccc2)no1,–,-24.9% [at 1.15 µM] (inactive)
CCOC(=O)C1=C(CN2CCc3ccccc32)NC(=O)NC1c1ccc(Cl)cc1 (stereo unspecified),2.08 µM (active),–
CS(=O)(=O)N1CCN(C(=O)c2cc3ccccc3oc2=O)CC1,inactive,–
Cc1nn(-c2ccccc2)c(C)c1C(=O)OCC(=O)NC(=O)NC1CCCCC1,inactive,–
O=C(Nc1ccc2c(c1)CCC2)c1cccc(S(=O)(=O)Nc2ccccc2Cl)c1,inactive,–
Cc1ccc(NC(=O)CCN2C(=O)c3ccccc3C2=O)cc1C,inactive,–
CCOc1ccc2sc(NS(=O)(=O)c3ccc(N)cc3)nc2c1,inactive,–
CCc1[nH]nc(C(=O)N2CCCC(CO)(Cc3ccc(F)cc3F)C2)c1C (stereo unspecified),inactive,–
CCOC(=O)C1CCN(C(=O)CSc2cc(=O)n(C)c3ccccc23)CC1,2.33 µM (active),–
CC(=O)OCc1cc2cc(C)ccc2[nH]c1=O,inactive,–
Cn1c(O)c(C=NCCN2CCNCC2)c(=O)n(C)c1=O,9.28 µM (active),–
O=C(O)C(c1ccccc1)N1C(=O)/C(=C\c2ccc(-c3cccc(Cl)c3)o2)SC1=S (stereo unspecified),inactive,–
Cc1cc(/C=N/NC(=O)c2cccnc2)c(C)n1CC(C)C,–,33.1% [at 5.75 µM] (inactive)
COc1ccc(C(=O)NC2=NCCS2)c(OC)c1,inactive,–
COc1ccccc1CNC(=O)COC(=O)c1sc(C)nc1C,inactive,–
Cc1ccccc1N1CCN(CCCOc2ccc3c(C)cc(=O)oc3c2)CC1,inactive,–
O=C(Nc1ccccc1)N1CCN(C(=O)Nc2ccccc2)CC1,inactive,–
C[N+](C)(C)CCNC(=O)c1cc[n+](Cc2ccccc2)c(/C=N/O)c1,inactive,–
CC(C)c1ccc2c(c1)c(SC(C)(C)C)c(CC(C)(C)C(=O)O)n2Cc1ccc(Cl)cc1,7.38 µM (active),–

Structure (SMILES),Potency,"activity change, negative = inhibition"
CCc1ccc(C(=O)OCC(=O)Nc2cccc(S(=O)(=O)NC3=NCCCCC3)c2)cc1,10.4 µM (active),–
O=C(OCC1OC(Oc2ccc(O)cc2)C(O)C(O)C1O)c1ccccc1 (stereo unspecified),inactive,–
Cc1ccc(S(=O)(=O)CC(=O)NC(C)c2ccccc2)cc1 (stereo unspecified),inactive,–
O=C1CCCN1CCCNC(=S)Nc1ccc(F)c(Cl)c1,inactive,–
COc1ccc(CCNC(=O)COC(=O)C2CCCCC2)cc1,inactive,–
COc1ccc(Cc2nc(-c3ccccn3)no2)cc1OC,inactive,–
CCCCn1c(SCc2ncc(-c3ccccc3)o2)nc2cc(S(N)(=O)=O)ccc21,14.7 µM (active),–
CC(C)(C)c1nc(NCC2CCCO2)c2nnn(Cc3ccccc3)c2n1 (stereo unspecified),inactive,–
CN(CC(=O)O)S(=O)(=O)c1ccc2oc3ccccc3c2c1,inactive,–
CCNCc1cc2cc(C)ccc2[nH]c1=O,inactive,–
O=C(CSc1c2c(nc3ccc(Cl)cc13)CCCC2)NCc1ccco1,9.28 µM (active),–
CC(=O)Nc1ccc(NC(=O)CCCNC(=O)c2ccc(Cl)cc2)cc1,inactive,–
O=C(CSc1nccc(=O)[nH]1)Nc1ccc(N2CCOCC2)c(Cl)c1,inactive,–
COc1ccc(N(C)C(=O)C2CCN(S(=O)(=O)c3cccc4nsnc34)CC2)cc1,inactive,–
O=C(CNCc1ccco1)Nc1cc(S(=O)(=O)N2CCOCC2)ccc1N1CCCC1,inactive,–
Cc1nnsc1C(=O)NCc1c(F)cccc1Cl,inactive,–
CN(C)Cc1c(C(=O)N/N=C/c2ccccc2OCc2ccc(F)cc2)nnn1-c1nonc1N,inactive,–
CN(CC(=O)Nc1ccccc1Cl)C(=O)c1ccccc1SCC(=O)N1CCCC1,inactive,–
CCOc1ccccc1NC(=S)N1CCN(c2cccc(C)c2C)CC1,1.65 µM (active),–
CCOc1ccc(CN2CCN(Cc3c[nH]c4ccccc34)CC2)cc1,inactive,–
Cc1cc(C)cc(OCC(=O)Nc2ccc(S(=O)(=O)Nc3ccccn3)cc2)c1,1.65 µM (active),–
Cc1ccc(COC(=O)CN2C(=O)NC3(CCCC3)C2=O)cc1,inactive,–
COc1ccc(C(C(=O)NC2CCCCC2)N(C(=O)c2snc(C(N)=O)c2N)c2ccccc2OC)cc1 (stereo unspecified),inactive,–
O=[N+]([O-])c1cc([N+](=O)[O-])c(Oc2cc(F)cc(F)c2F)cc1NN1CCCCC1,inactive,–
Cc1ccc(C2SCC(=O)N2c2ccccc2)cc1 (stereo unspecified),inactive,–
COc1ccc(C(=O)NNS(=O)(=O)c2ccc(C)cc2)cc1,inactive,–

Structure (SMILES),Potency,"activity change, negative = inhibition"
O=C(CCS(=O)(=O)Cc1ccccc1)Nc1ccc2c(c1)OCCO2,2.94 µM (active),–
CCOC(=O)N1CCN(C(=O)COc2ccc3oc4c(c3c2)CCCC4)CC1,inactive,–
COc1ccc(CCNC(=O)CCn2c(=O)oc3ccccc32)cc1OC,inactive,–
O=C(NNC(=O)c1ccccc1[N+](=O)[O-])Nc1ccccc1C(F)(F)F,11.7 µM (active),–
CCO[C@@H]1OC(C(N)=O)=C[C@H](c2ccc(Br)cc2)[C@H]1CCCO,inactive,–
CCOc1cc(/C=N/NC(=O)OC)ccc1OCCSc1ccc(Cl)cc1,10.4 µM (active),–
COc1ccc(N2CCN(C(=O)CSc3nc4cc(OC)c(OC)cc4cc3C#N)CC2)cc1,inactive,–
O=C(Nc1cccc(Br)c1)c1ccc2snnc2c1,inactive,–
CC(C)(C)N(CC#CCC(O)(c1ccccc1)C1CCCC1)CCO (stereo unspecified),inactive,–
COc1ccccc1CNS(=O)(=O)c1cc2c3c(c1)CCC(=O)N3CCC2,inactive,–
O=C(NC1CCCC1)c1cc(-c2ccccc2)on1,inactive,–
CC(=O)c1cccc(NC(=S)N2CCCC2)c1,inactive,–
CCOc1cc2[nH]c(=S)n(Cc3ccc(C(=O)N4CCN(C)CC4)cc3)c(=O)c2cc1OCC,inactive,–
CCOc1ccc(N(C(=O)c2snc(C(N)=O)c2N)C(C(=O)NCC2CCCO2)c2c[nH]c3ccccc23)cc1 (stereo unspecified),inactive,–
CN(C)S(=O)(=O)c1ccc(NC(=O)N2CCOCC2)cc1,inactive,–
Cc1cccc(NC(=O)Nc2nnc(-c3ccccc3)o2)c1,inactive,–
O=C(NCc1cccnc1)c1nc(-c2cccs2)no1,–,112% [at 5.75 µM] (inactive)
Cc1ccc(-c2nc(CSCC(=O)NC3CCN(Cc4ccccc4)CC3)c(C)o2)cc1,inactive,–
COc1ccc(NC(=O)CCCC2CCCCC2)c(OC)c1,inactive,–
N#Cc1cccc(NC(=O)CN2CCCCCC2)c1,inactive,–
O=C(O)c1ccccc1NC(=S)NC(NC(=O)c1ccccc1[N+](=O)[O-])C(Cl)(Cl)Cl (stereo unspecified),13.1 µM (active),–
NC(=O)c1c(NC(=O)c2ccccc2)sc2c1CCCC2,inactive,–
O=C(CSc1nc(Nc2ccccc2)nc(N2CCOCC2)n1)Nc1cc(Cl)ccc1O,5.22 µM (active),–
O=C(Cc1cccs1)Nc1ccc([N+](=O)[O-])cc1,inactive,–
CCn1c(SCC(=O)NNC(=O)c2ccc(OC)cc2)nnc1C(C)C,inactive,–
COC(=O)c1cc(NC(=O)c2ccco2)ccc1N1CCOCC1,inactive,–

Structure (SMILES),Potency,"activity change, negative = inhibition"
COc1c(O)ccc2c1-c1c3c(cc4c1C(C2)N(C)CC4)OCO3 (stereo unspecified),inactive,–
CCOC(=O)C1=C(c2ccccc2)NC(=S)NC1c1ccc(Cl)cc1 (stereo unspecified),inactive,–
CCN(CC)CCCNC(=O)COc1ccc2oc3c(c2c1)CCCC3,inactive,–
CN1C(C(=O)NCc2ccco2)CC2Cn3c(nc4ccccc43)C21 (stereo unspecified),inactive,–
Cc1ccc2c(=O)cc(C(=O)NCCc3ccc(S(N)(=O)=O)cc3)oc2c1C,inactive,–
Cc1cc(C)cc(NC(=S)NC2CC3CCCC(C2)N3Cc2cccs2)c1 (stereo unspecified),2.33 µM (active),–
CC(=O)Nc1cccc(C(=O)OCC(=O)c2ccc3c(c2)OCO3)c1,inactive,–
CCC(=O)Nc1ccccc1N1CCN(S(C)(=O)=O)CC1,inactive,–
Cc1cc(C)cc(N(CC(=O)N2CC=C(c3ccccc3)CC2)S(=O)(=O)c2c(C)noc2C)c1,6.57 µM (active),–
Cc1ccc(NC(=O)COc2ccc(/C=N\NC(=O)c3cccnc3)cc2)cc1C,inactive,–
COCCN1C(=O)C(=O)/C(=C(/O)c2ccc(S(=O)(=O)N3CCOCC3)cc2)C1c1ccc(O)c(OC)c1 (stereo unspecified),inactive,–
N#CCCN1CCN(S(=O)(=O)c2ccc(S(=O)(=O)NC3CCCCC3)cc2)CC1,8.28 µM (active),–
CCOc1ccc(NC(=O)CCC(=O)NNC(=O)NC2CCCCC2)cc1,inactive,–
CCCCCc1c(C)nc(N2CCN(Cc3ccc4c(c3)OCO4)CC2)[nH]c1=O,inactive,–
CCN(CC)S(=O)(=O)c1ccc(N2CCOCC2)c(NC(=O)C2COc3ccccc3O2)c1 (stereo unspecified),inactive,–
Cc1ccc(Oc2nc(-c3ccccn3)nc3ccccc23)cc1,5.86 µM (active),–
O=c1ccc2cc(S(=O)(=O)NCCCc3ccccc3)ccc2[nH]1,inactive,–
COCCn1c(SCC(=O)Nc2nc(C)cs2)nnc1C(C)C,inactive,–
COc1ccc2nc(/N=C(\N)NC(=O)Nc3ccccc3)nc(C)c2c1,inactive,–
COC(=O)c1ccc(CNC(=O)C2CCC(=O)N(Cc3cccc(F)c3)C2)cc1 (stereo unspecified),inactive,–
COC(OC)c1ccnc(SCc2ccccc2Cl)n1,inactive,–
Clc1ccc(Nc2ncnc3c2nnn3Cc2ccccc2)cc1,inactive,–
CCN(C(=O)CSc1nnnn1-c1ccccc1OC)C1CCS(=O)(=O)C1 (stereo unspecified),inactive,–
